We go through eleven compounds from publication PMC5540273 (PLoS ONE, 2017).

Some test systems named below: SGK2; SGK3; SGK; SIK2; SIK; SLK; SNRK; SRC; SRMS; SRPK1; SRPK2; SRPK3; STK16; STK33; STK35; STK36; STK39; SYK; SgK110.
Holding throughout (details): concentration: 1 μM, replicates: in singlicate; n = 1
The test system of a further experiment is T1, SNARK.
T1 construct: gene NUAK2
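Further: KINOMEscan kinase panel screen.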

As for `CCC(=O)c1c(-c2ccccc2)c2cc(Cl)ccc2c(=O)n1Cc1ccc(C(=O)O)cc1`, the “%Inh” value is 6% with SGK2; 0% in the experiment with SGK3; 1% in the experiment with SGK; 7% in the experiment on SIK2; 0% in the experiment with SIK; 0% with SLK. The “%Inh” value in the experiment on SNARK is 0%; in the experiment on SNRK it was 0%; in the experiment with SRC it was 0%; in the experiment with SRMS it was 0%; with SRPK1, 0%; in the experiment on SRPK2, 10%. In addition, the “%Inh” value turned out to be 0% in the experiment on SRPK3; 0% in the experiment on STK16; 0% in the experiment with STK33; 0% in the experiment with STK35; 0% with STK36; 23% in the experiment with STK39. In addition, the figures for the “%Inh” value in the experiment on SYK and with SgK110 were 0% and 49%, respectively.

With `COc1ccc(-c2cc3c(C)nc(N)nc3n([C@H]3CC[C@H](O)CC3)c2=O)cn1`, the “%Inh” value in the experiment with SGK2, in the experiment with SGK3, in the experiment on SGK, with SIK2, with SIK and in the experiment with SLK was 0% in each case. Moreover, the “%Inh” value was 0% in the experiment with SNARK; 0% with SNRK; 0% in the experiment on SRC; 0% with SRMS; 21% in the experiment with SRPK1; 0% with SRPK2. For the same compound, the “%Inh” value in the experiment with SRPK3, in the experiment on STK16, in the experiment with STK33, in the experiment with STK35, with STK36 and in the experiment on STK39 was 0% throughout. Besides, the “%Inh” value in the experiment on SYK and in the experiment with SgK110 was 0% each time.

Regarding `O=C(Nc1n[nH]c2nc(-c3ccccc3)c(Cl)cc12)C1CC1` [SB-734909], the “%Inh” value is recorded as 5% in the experiment on SGK2; 12% with SGK3; 9% in the experiment with SGK; 27% with SIK2; 0% with SIK; 15% with SLK. Moreover, the “%Inh” value with SNARK amounted to 0%; with SNRK, 33%; in the experiment with SRC, 0%; with SRMS, 0%; in the experiment on SRPK1, 0%; in the experiment with SRPK2, 27%. The “%Inh” value in the experiment on SRPK3 is reported as 15%; with STK16 it was 1%; with STK33 it was 0%; with STK35, 32%; with STK36, 6%; with STK39 it was 0%. The entries for the “%Inh” value in the experiment on SYK and in the experiment with SgK110 were 0% and 23%, respectively.

In the case of `COc1cc(Nc2ccnc3ccc(C(F)(F)F)cc23)cc(OC)c1OC` [GW577382], the “%Inh” value stood at 0% in the experiment on SGK2; 0% in the experiment with SGK3; 10% in the experiment on SGK; 25% in the experiment with SIK2; 31% with SIK; 24% in the experiment with SLK. In addition, the “%Inh” value with SNARK is 0%; with SNRK, 0%; with SRC, 36%; in the experiment with SRMS it was 0%; in the experiment on SRPK1, 0%; in the experiment with SRPK2, 0%. Moreover, the “%Inh” value in the experiment on SRPK3 was found to be 0%; with STK16, 0%; with STK33 it was 15%; in the experiment on STK35 it was 0%; in the experiment with STK36, 0%; with STK39, 16%. For the same compound, the entries for the “%Inh” value with SYK and in the experiment on SgK110 were 37% and 0%, respectively.

Turning to `COc1cc2ncn(-c3cc(OCc4ccncc4)c(C(N)=O)s3)c2cc1OC` [GSK336313], the “%Inh” value in the experiment with SGK2 came to 0%; in the experiment with SGK3, 3%; in the experiment with SGK it was 0%; in the experiment on SIK2, 0%; with SIK, 0%; in the experiment on SLK, 43%. Further, the “%Inh” value with SNARK is recorded as 4%; with SNRK, 0%; in the experiment on SRC it was 0%; in the experiment with SRMS it was 0%; in the experiment with SRPK1, 23%; with SRPK2 it was 0%. For the same compound, the “%Inh” value in the experiment on SRPK3 worked out at 0%; in the experiment with STK16, 25%; with STK33, 0%; with STK35, 0%; in the experiment on STK36 it was 0%; with STK39 it was 4%. The results for the “%Inh” value in the experiment on SYK and in the experiment on SgK110 were 26% and 0%, respectively.

Regarding `Nc1nccc2scc(-c3ccc4c(c3)CCN4C(=O)Cc3ccccc3)c12` [GSK2576924], the “%Inh” value in the experiment on SGK2 is 0%; with SGK3, 16%; in the experiment with SGK it was 0%; with SIK2, 4%; in the experiment with SIK, 0%; with SLK it was 14%. Besides, the “%Inh” value in the experiment on SNARK is given as 16%; with SNRK, 3%; in the experiment on SRC, 2%; with SRMS, 10%; in the experiment with SRPK1, 28%; in the experiment with SRPK2 it was 0%. The “%Inh” value with SRPK3 was determined as 0%; with STK16 it was 4%; in the experiment with STK33, 0%; in the experiment with STK35 it was 0%; in the experiment on STK36, 0%; in the experiment with STK39, 11%. In addition, the “%Inh” value is given as 16% with SYK and 0% in the experiment on SgK110.

As for `CN(C)c1cc(-c2ccc3c(N)n[nH]c3c2)nc(N)n1` [GSK2219329], the “%Inh” value in the experiment on SGK2 is given as 0%; in the experiment with SGK3, 3%; with SGK it was 5%; with SIK2, 0%; in the experiment on SIK, 0%; with SLK, 13%. The “%Inh” value was 0% in the experiment with SNARK; 0% with SNRK; 12% in the experiment with SRC; 0% in the experiment on SRMS; 0% with SRPK1; 0% with SRPK2. The “%Inh” value in the experiment on SRPK3, with STK16, with STK33, in the experiment with STK35, in the experiment with STK36 and with STK39 was 0% each time. For the same compound, the results for the “%Inh” value in the experiment with SYK and in the experiment on SgK110 were 17% and 0%, respectively.

Turning to `O=C(Nc1n[nH]c2nc(-c3ccccc3)c(Br)cc12)C1CC1` [SB-708998], the “%Inh” value in the experiment on SGK2 came out at 0%; with SGK3 it was 0%; in the experiment with SGK, 5%; in the experiment with SIK2, 0%; in the experiment on SIK, 5%; with SLK, 20%. Further, the “%Inh” value worked out at 4% in the experiment on SNARK; 18% in the experiment on SNRK; 4% in the experiment on SRC; 0% with SRMS; 36% with SRPK1; 0% with SRPK2. Moreover, the “%Inh” value is on record as 17% in the experiment with SRPK3; 0% in the experiment on STK16; 14% in the experiment with STK33; 0% in the experiment on STK35; 38% in the experiment with STK36; 4% in the experiment with STK39. The “%Inh” value in the experiment with SYK and in the experiment on SgK110 was 13% throughout.

In the case of `Cc1nc(N(C)[C@H]2CN(C(=O)CC#N)CC[C@H]2C)c2cc[nH]c2n1`, the “%Inh” value is listed as 7% in the experiment with SGK2; 0% in the experiment with SGK3; 25% in the experiment on SGK; 0% with SIK2; 6% with SIK; 1% in the experiment on SLK. The “%Inh” value is listed as 1% in the experiment with SNARK; 0% in the experiment on SNRK; 11% in the experiment on SRC; 2% with SRMS; 26% in the experiment on SRPK1; 0% in the experiment on SRPK2. Further, the “%Inh” value amounted to 1% in the experiment on SRPK3; 0% in the experiment on STK16; 0% in the experiment on STK33; 0% with STK35; 0% in the experiment with STK36; 0% in the experiment with STK39. Also, the “%Inh” value in the experiment with SYK and with SgK110 was 0% each time.

As to `Cl.NS(=O)(=O)c1cccc(Nc2cc(-c3ccc(F)cc3)n[nH]2)c1` [GW824645], the “%Inh” value stood at 100% with SGK2; 0% in the experiment with SGK3; 22% with SGK; 3% with SIK2; 0% in the experiment on SIK; 0% in the experiment with SLK. Besides, the “%Inh” value with SNARK is recorded as 0%; with SNRK, 0%; with SRC it was 1%; with SRMS it was 31%; in the experiment on SRPK1, 0%; in the experiment with SRPK2, 0%. Further, the “%Inh” value with SRPK3 was 2%; in the experiment with STK16 it was 18%; with STK33, 0%; in the experiment with STK35, 0%; in the experiment on STK36, 0%; in the experiment on STK39 it was 0%. In addition, the “%Inh” value worked out at 3% in the experiment on SYK and 0% with SgK110.

As for `CCCNC(=O)Nc1ccc(Oc2ncnc3ccn(C)c23)cc1`, the “%Inh” value was 13% with SGK2; 0% with SGK3; 1% with SGK; 0% in the experiment on SIK2; 23% in the experiment on SIK; 0% in the experiment with SLK. Further, the “%Inh” value in the experiment on SNARK turned out to be 0%; in the experiment with SNRK it was 0%; in the experiment with SRC, 0%; in the experiment with SRMS it was 0%; with SRPK1, 25%; with SRPK2 it was 0%. Moreover, the “%Inh” value with SRPK3 is given as 10%; in the experiment on STK16, 11%; with STK33, 0%; with STK35, 0%; with STK36 it was 32%; with STK39, 0%. In addition, the “%Inh” value in the experiment with SYK was 0%; in the experiment with SgK110 it was 41%.
